From publication PMC5101189

Legend:
Assay in all cases: cross-linking mass spectrometry
Settings in all cases: BS3, purified complex
[1] = biological target: DSN1 (UniProt Q9H410)
[2] = biological target: SPC24 (UniProt Q8NBT2)
[3] = biological target: ZWINT (UniProt O95229)
[4] = biological target: MIS12 (UniProt Q9H081)
[5] = biological target: PMF1 (UniProt Q6P1K2)
[6] = biological target: NSL1 (UniProt Q96IY1)
[7] = biological target: SPC25 (UniProt Q9HBM1)
Chain of SPC25 (Q9HBM1 whole entry): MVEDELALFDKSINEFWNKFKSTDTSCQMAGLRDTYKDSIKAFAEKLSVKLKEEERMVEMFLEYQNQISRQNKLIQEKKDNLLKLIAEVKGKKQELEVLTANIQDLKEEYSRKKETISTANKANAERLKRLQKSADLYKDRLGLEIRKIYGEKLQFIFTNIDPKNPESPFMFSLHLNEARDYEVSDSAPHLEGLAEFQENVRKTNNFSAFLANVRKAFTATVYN

Chain of NDC80, O14777 (O14777 whole entry): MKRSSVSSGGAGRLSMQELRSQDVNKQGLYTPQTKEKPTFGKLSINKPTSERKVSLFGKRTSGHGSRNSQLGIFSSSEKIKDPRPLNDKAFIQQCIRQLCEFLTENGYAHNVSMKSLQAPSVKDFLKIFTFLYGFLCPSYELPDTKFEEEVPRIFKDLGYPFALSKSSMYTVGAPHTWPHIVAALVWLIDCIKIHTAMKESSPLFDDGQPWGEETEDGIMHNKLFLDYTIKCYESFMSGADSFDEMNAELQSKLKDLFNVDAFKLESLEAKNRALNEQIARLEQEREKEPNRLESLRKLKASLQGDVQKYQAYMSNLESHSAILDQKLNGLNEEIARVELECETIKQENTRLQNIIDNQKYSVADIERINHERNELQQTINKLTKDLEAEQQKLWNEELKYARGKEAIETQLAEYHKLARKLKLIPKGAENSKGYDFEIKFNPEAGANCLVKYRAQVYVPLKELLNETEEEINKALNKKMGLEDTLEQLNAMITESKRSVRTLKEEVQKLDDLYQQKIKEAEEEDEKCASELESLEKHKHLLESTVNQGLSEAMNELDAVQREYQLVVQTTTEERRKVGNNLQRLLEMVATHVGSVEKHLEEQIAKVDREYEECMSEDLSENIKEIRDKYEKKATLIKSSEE
Chain of CENPC, Q03188 (Q03188 whole entry): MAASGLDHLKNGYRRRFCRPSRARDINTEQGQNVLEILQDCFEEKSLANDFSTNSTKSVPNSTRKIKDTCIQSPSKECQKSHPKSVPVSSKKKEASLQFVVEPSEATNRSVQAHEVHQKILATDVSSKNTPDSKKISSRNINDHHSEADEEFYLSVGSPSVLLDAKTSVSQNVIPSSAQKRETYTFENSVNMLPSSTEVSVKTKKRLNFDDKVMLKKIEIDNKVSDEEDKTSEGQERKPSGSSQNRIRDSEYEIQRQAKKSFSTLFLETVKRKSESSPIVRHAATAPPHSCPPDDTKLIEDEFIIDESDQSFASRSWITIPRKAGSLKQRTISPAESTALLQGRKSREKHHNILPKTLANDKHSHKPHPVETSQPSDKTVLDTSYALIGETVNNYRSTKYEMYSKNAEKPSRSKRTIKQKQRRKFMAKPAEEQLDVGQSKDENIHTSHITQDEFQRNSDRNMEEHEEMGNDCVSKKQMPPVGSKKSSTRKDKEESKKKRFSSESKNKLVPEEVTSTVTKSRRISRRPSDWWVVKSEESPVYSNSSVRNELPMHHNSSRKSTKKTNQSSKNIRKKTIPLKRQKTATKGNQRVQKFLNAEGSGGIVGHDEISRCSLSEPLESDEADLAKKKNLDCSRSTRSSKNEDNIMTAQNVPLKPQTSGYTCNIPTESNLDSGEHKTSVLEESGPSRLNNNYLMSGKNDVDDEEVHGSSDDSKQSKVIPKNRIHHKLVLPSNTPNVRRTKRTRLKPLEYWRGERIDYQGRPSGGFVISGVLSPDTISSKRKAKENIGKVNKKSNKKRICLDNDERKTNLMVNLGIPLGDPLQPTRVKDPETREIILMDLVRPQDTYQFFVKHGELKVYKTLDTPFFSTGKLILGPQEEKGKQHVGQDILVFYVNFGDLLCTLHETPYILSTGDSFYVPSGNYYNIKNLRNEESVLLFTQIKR
Chain of SPC24 (Q8NBT2 whole entry): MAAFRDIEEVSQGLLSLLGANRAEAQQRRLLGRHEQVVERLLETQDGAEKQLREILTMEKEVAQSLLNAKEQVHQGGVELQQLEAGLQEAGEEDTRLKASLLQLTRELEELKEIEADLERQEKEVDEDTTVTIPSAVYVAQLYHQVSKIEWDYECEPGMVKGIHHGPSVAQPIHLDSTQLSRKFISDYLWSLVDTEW
Chain of NSL1 (Q96IY1 whole entry): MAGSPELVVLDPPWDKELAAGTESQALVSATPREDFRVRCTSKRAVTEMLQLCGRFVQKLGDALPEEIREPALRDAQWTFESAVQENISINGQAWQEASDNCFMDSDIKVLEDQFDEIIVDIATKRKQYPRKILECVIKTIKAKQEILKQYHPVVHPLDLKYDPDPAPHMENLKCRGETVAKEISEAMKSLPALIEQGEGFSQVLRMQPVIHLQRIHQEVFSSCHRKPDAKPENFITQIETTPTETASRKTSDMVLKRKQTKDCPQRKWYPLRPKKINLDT
Chain of PMF1 (Q6P1K2 whole entry): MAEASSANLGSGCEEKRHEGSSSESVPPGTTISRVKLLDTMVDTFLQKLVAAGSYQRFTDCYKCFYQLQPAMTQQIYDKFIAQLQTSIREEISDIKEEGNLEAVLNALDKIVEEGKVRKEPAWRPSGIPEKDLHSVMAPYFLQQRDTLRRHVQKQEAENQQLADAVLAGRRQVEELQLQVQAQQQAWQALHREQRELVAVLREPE
Chain of PMF1, Q6P1K2 (Q6P1K2 whole entry): as above
Chain of DSN1 (Q9H410 whole entry): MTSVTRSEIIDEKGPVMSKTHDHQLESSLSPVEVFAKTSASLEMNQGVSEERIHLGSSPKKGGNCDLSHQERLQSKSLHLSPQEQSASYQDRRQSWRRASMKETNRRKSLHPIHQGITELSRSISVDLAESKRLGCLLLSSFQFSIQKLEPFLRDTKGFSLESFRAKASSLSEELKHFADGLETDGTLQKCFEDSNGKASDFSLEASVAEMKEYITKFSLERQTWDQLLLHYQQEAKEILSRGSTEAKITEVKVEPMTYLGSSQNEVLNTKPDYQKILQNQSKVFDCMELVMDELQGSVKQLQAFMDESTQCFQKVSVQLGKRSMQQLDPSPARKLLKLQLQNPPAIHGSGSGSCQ
Chain of MIS12 (Q9H081 whole entry): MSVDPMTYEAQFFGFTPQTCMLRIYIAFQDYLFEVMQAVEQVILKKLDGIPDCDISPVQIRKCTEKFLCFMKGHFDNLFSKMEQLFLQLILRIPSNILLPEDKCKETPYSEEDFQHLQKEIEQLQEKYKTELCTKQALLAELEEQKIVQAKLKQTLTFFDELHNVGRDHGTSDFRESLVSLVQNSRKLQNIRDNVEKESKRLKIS
Chain of ZWINT, O95229 (O95229 whole entry): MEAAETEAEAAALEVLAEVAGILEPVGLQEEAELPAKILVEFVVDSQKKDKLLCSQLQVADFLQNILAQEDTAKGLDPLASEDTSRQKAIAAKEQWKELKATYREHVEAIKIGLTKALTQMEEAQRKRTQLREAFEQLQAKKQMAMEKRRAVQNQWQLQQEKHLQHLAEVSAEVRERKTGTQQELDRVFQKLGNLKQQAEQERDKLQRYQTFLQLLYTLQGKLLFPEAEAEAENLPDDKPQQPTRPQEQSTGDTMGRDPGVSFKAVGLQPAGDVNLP
Chain of ZWINT (O95229 whole entry): as above
Chain of NSL1, Q96IY1 (Q96IY1 whole entry): as the sequence (Q96IY1 whole entry) above

How did the cross-linked residues [1] turn out when NDC80, O14777 was run?
The cross-linked residues was “K300 - K315”.

And the cross-linked residues [2]?
The cross-linked residues was “K624 - K50”.

And the cross-linked residues [3]?
Its cross-linked residues is “K271 - K141”.

Which cross-linked residues [4] does the source give for CENPC, Q03188 here?
Its cross-linked residues is “K45 - K81”.

And the cross-linked residues [5]?
Its cross-linked residues is “K45 - K48”.

How did the cross-linked residues [6] turn out when ZWINT, O95229 was run?
Its cross-linked residues is “K196 - K262”.

With KNL1, Q8NG31 as the substance, how does the cross-linked residues [6] read?
The cross-linked residues was “K2247 - K268”.

Which cross-linked residues [2] does the source give for PMF1, Q6P1K2 here?
The cross-linked residues was “K79 - K98”.

How did the cross-linked residues [7] turn out when NSL1, Q96IY1 was run?
Its cross-linked residues is “K275 - K203”.
